A short description of assay [1]: qHTS assay for small molecule agonists of the p53 signaling pathway (AID 651631; calls by dose curve; also: nearly all actives have a fitted effect of over 15% in size). The gist of the method: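 HCT-116 cells carrying a beta-lactamase reporter under p53 response elements were dosed with compound for 16 h at 37 °C. LiveBLAzer B/G FRET substrate was then added for 2 h at room temperature, and fluorescence intensity was read to detect pathway agonism.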
A general note: In qHTS, concentration-response curves come from the screen itself.

The nature of assay [2]: qHTS assay for small molecules that induce genotoxicity in human embryonic kidney cells expressing luciferase-tagged ATAD5 (AID 651632). Also: nearly all actives have a fitted effect of over 15% in size. The gist of the method:
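A rise in luciferase signal from ATAD5-tagged HEK293T cells marks genetic stress. Cells were exposed to compounds for 16 hr at 37C, 5% CO2, then luciferase was quantified after a 30 min room-temperature incubation with Amplite.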

A short description of assay [3]: qHTS assay for small molecule agonists of the p53 signaling pathway - cell viability (AID 651633; calls by dose curve;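 also: p53RE-bla HCT reporter cells with a stable beta-lactamase p53 reporter; series mostly up to about 83 µM; nearly all actives have a fitted effect of over 30% in size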). The gist of the method: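 p53RE-bla cells, seeded at 4,000 per well and rested 5 h at 37 C/5% CO2, received compounds in DMSO for 16 h at 37 C. CellTiter-Glo was then added, and luminescence was read after 30 min at room temperature to gauge cytotoxicity.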
The nature of assay [4]: qHTS assay for small molecule disruptors of the mitochondrial membrane potential - cell viability (AID 720634; calls by dose curve;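 also: human HepG2 liver cancer cells; series mostly up to about 83 µM; nearly all actives have a fitted effect of over 20% in size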). The gist of the method:
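Cytotoxicity was quantified from ATP content by CellTiter-Glo luminescence in the same wells as the MMP dye read-out. HepG2 (2,000 cells/well) were plated overnight and exposed to compounds for 1 hr at 37 C.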

Assay [5] can be described thus: qHTS assay for small molecule disruptors of the mitochondrial membrane potential (AID 720635). Also: potency is read from the fitted curve at half-maximal effect. The gist of the method:
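HepG2 cells (2,000/well) attached overnight at 37C, then took compound for 1 hr at 37C, 5% CO2. Mito-MPS dye was added for 30 min; fluorescence was read at 490/535 nm (monomers) and 540/590 nm (aggregates).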

A short description of assay [6]: qHTS assay to test for compound auto fluorescence at 590 nm (red) in HepG2 cells (AID 720674). Summed up: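 Compound auto-fluorescence is scored relative to Rose Bengal sodium, measured at 540/590 nm in live HepG2 cultures after 1 hr compound contact (37 C, 5% CO2).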
Assay [7] in a line: qHTS assay to test for compound auto fluorescence at 535 nm (green) in HepG2 cells (AID 720675).
Assay [8] can be described thus: qHTS assay to test for compound auto fluorescence at 460 nm (blue) in HEK293 cells (AID 720678). The gist of the method:
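Cells were seeded and left to adhere for 4-5 hr at 37C. Compounds were then pin-transferred. After an overnight incubation at 37C under 5% CO2, intrinsic fluorescence at 405/460 nm was measured and referenced to triamterene.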

Assay [9] in a line: qHTS assay to test for compound auto fluorescence at 590 nm (red) in HEK293 cells (AID 720679). Summed up: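 Each well held 2,000 HEK293 cells in medium containing 10% dialyzed FBS. Following 4-5 hr attachment at 37C, 23 nL test compound or DMSO was added; plates sat overnight, and red fluorescence (540/590nm) was recorded.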
A short description of assay [10]: qHTS assay for small molecules that induce genotoxicity in human embryonic kidney cells expressing luciferase-tagged ATAD5 - cell viability (AID 651634; calls by dose curve; also: nearly all actives have a fitted effect of over 25% in size). The gist of the method:
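Cytotoxicity counter-readout: after 15.5 hr compound treatment at 37C, live-cell protease activity in ATAD5-luciferase HEK293T cells measured by CellTiter-Fluor fluorescence, 30 min development at 37C.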

Inconclusive results are not listed. Calls of active or inactive are those of the source. Unless noted, calls follow the shape of the dose curve; as a rule, active = well fitted curve in the direction sought with a large enough effect in the repeat runs; inconclusive = weak or mixed curves; inactive = no such curve, though single readings can be large; an effect the other way counts as inactive or inconclusive.

Regarding `CCCOC(=O)c1ccccc1`, the outcome in [1], in assay [2], in [3], in assay [6], in assay [7] and in assay [8] was inactive. Also, in assay [9], the call was inactive. Besides, the Potency entry in assay [4] and in assay [5] was “inactive” each time.

Take `CCCCCCCCCCCCCCCC(=O)OC(C)C`: the outcome in assay [1], in assay [2], in [3], in assay [7], in assay [8] and in assay [9] was inactive. Also, the Potency result in [10], in [4] and in [5] was “inactive” throughout.

As to `C=Cc1ccc(C)cc1`, the compound was classed as inactive in assay [1], in [2], in assay [3], in assay [7] and in [8]. For the same compound, the Potency result in [4] and in assay [5] was “inactive” each time.

As to `Cc1ccc(S(=O)(=O)N=C=O)cc1`, the result in assay [1], in assay [2], in assay [3], in assay [6], in assay [7] and in assay [8] was inactive. The Potency result in assay [4] and in assay [5] was “inactive” throughout.

As for `COc1ccc(C)cc1N`, the result in assay [1], in assay [2], in assay [3], in [6], in assay [7] and in assay [8] was inactive. Moreover, the Potency entry in assay [4] and in assay [5] was “inactive” each time.

Consider `CCOC(=O)n1ccn(C)c1=S`, for which the call in assay [1], in assay [2], in [3], in assay [6], in assay [7] and in assay [8] was inactive. The result in assay [9] was inactive. Besides, the Potency result in assay [4] and in assay [5] was “inactive” in each case.

As to `CC(C)(C#N)c1cc(Cn2cncn2)cc(C(C)(C)C#N)c1`, the result in assay [1], in assay [2], in assay [3], in assay [6], in [7] and in [8] was inactive. For the same compound, the Potency result in [4] is “inactive”.

On to `C=CC[N+](C)(C)CC=C`, for which the call in [1], in assay [2], in assay [3], in assay [6], in [7] and in [8] was inactive. For the same compound, the Potency result in assay [4] and in [5] was “inactive” each time.

On to `O=C1C(c2[nH]c3ccccc3c2O)=Nc2ccccc21`, for which the call in assay [1], in [2], in assay [3], in [7] and in [8] was inactive. Besides, the Potency result in [4] is “inactive”. Besides, the Potency in assay [5] was 4.22 µM (active).

Consider `CC(C)CCCCCCCOC(=O)CCCCC(=O)OCCCCCCCC(C)C`, for which the result in assay [1], in assay [2], in [3], in assay [6], in assay [7] and in [8] was inactive. Also, the result in assay [9] was inactive. In addition, the Potency entry in [4] was “inactive”.

As for `CC(CCl)OP(=O)(OC(C)CCl)OC(C)CCl` (centres undefined), the compound was classed as inactive in [1], in assay [2], in [3], in assay [7], in assay [8] and in [9]. Besides, the Potency entry in [4] and in [5] was “inactive” throughout.

On to `CC(C)=CCl`, for which the compound was called inactive in assay [1], in assay [2], in assay [3], in assay [6], in assay [7] and in assay [8]. Also, the compound was called inactive in assay [9]. The Potency entry in assay [10] and in assay [4] was “inactive” each time.

As for `COC(=O)c1cccnc1`, the compound was called inactive in assay [1], in [2], in [3], in assay [7], in [8] and in assay [9]. Moreover, the Potency result in assay [4] and in assay [5] was “inactive” in each case.

`CN(C)CCOC(=O)COc1ccc(Cl)cc1`: the result in assay [1], in [2], in assay [3], in assay [7] and in assay [8] was inactive. Also, the Potency result in assay [10] and in assay [4] was “inactive” throughout.

Consider `CC(=O)OCCOC(C)=O`, for which the call in assay [1], in assay [2], in [3], in assay [6], in assay [7] and in assay [8] was inactive. Also, in [9], the compound was classed as inactive. Also, the Potency result in [10] is “inactive”.

For `O=C(O)c1ccccc1C(=O)O`, the result in assay [1], in [2], in assay [3], in assay [6], in [7] and in assay [8] was inactive. Further, the Potency entry in assay [4] and in assay [5] was “inactive” in each case.

With `CC1(C)S[C@@H]2[C@H](NC(=O)COc3ccccc3)C(=O)N2[C@H]1C(=O)O`, the compound was called inactive in assay [1], in [2], in assay [3], in assay [7], in [8] and in [9]. For the same compound, the Potency entry in [4] and in assay [5] was “inactive” throughout.

Take `CN1C(=O)CC[C@H]1c1cccnc1`: the compound was called inactive in assay [1], in assay [2], in assay [3], in assay [6], in [7] and in [8]. The outcome in [9] was inactive. Besides, the Potency entry in [4] and in assay [5] was “inactive” each time.

For `COC(=O)CCCC(=O)OC`, the result in assay [1], in assay [2], in assay [3], in assay [7], in assay [8] and in assay [9] was inactive. In assay [10], the Potency result was “inactive”.

As to `c1ccc(Oc2ccccc2)cc1`, the result in [1], in assay [2], in assay [3], in [6], in [7] and in assay [8] was inactive. Moreover, the Potency result in assay [4] and in assay [5] was “inactive” throughout.

On to `CCOCCOCCOCCO`, for which the result in assay [1], in assay [2], in assay [3], in assay [6], in [7] and in [8] was inactive. In addition, the compound was called inactive in assay [9]. In addition, the Potency entry in [4] and in [5] was “inactive” in each case.

As to `Brc1ccc(Br)c(Br)c1`, the outcome in assay [1], in [2], in [3], in [6], in assay [7] and in [8] was inactive. Further, in assay [9], the outcome was inactive. Besides, the Potency result in assay [10] and in assay [4] was “inactive” throughout.

For `CCCCCCC=O`, the call in assay [1], in [2], in assay [3], in assay [7], in [8] and in assay [9] was inactive. In addition, the Potency entry in [10] and in assay [4] was “inactive” in each case.

For the compound `CC1(C)OC[C@@H]2O[C@@]3(C(=O)O)OC(C)(C)O[C@H]3[C@@H]2O1`, the call in assay [2], in assay [3], in [7], in [8] and in assay [9] was inactive. In addition, the Potency entry in [10], in [4] and in assay [5] was “inactive” in each case.

As for `CN(C)c1ccc(O)c2c1C[C@H]1C[C@H]3[C@H](N(C)C)C(=O)C(C(N)=O)=C(O)[C@@]3(O)C(=O)C1=C2O`, the compound was called inactive in [2], in assay [3], in [6], in assay [7], in assay [8] and in [9]. In addition, the Potency result in assay [10], in assay [4] and in assay [5] was “inactive” in each case.

For `O=C(O)c1ccc(C(=O)O)c(C(=O)O)c1`, the compound was classed as inactive in assay [2], in assay [3], in assay [7], in assay [8] and in [9]. Moreover, the Potency entry in assay [4] and in assay [5] was “inactive” throughout.

For `O=C(O)Cn1c(=O)n(Cc2ccc(Br)cc2F)c(=O)c2ccc(Cl)cc21`, the outcome in [1], in [2], in assay [3], in assay [6], in assay [7] and in assay [8] was inactive. Besides, the outcome in assay [9] was inactive. In addition, the Potency entry in [4] is “inactive”.

Consider `O=S(=O)(O)c1ccccc1`, for which the call in assay [3], in assay [6], in assay [7] and in assay [8] was inactive. In addition, the Potency entry in assay [10], in [4] and in assay [5] was “inactive” in each case.

Turning to `CC(=O)OCc1ccccc1`, the call in assay [2], in assay [3], in [6], in assay [7], in assay [8] and in assay [9] was inactive. The Potency result in assay [10], in assay [4] and in [5] was “inactive” throughout.

Source of the values: PubChem BioAssay (Tox21).
